What all share (assay): NCI-60 one-dose screen, 48 h (100 = growth as untreated, 0 = no growth, -100 = all killed)
Conditions in all cases: 10 µM unless noted

The subject of experiment [1] is HCT-15 colon.
Experiment [2] relates to HT29 colon.
In experiment [3] the test system is SNB-75 CNS.
For experiment [4], the system named is U251 CNS.
Experiment [5] has as its system PC-3 prostate.
Experiment [6] deals with SK-MEL-5 melanoma.
The test system of experiment [7] is UACC-62 melanoma.
Experiment [8] deals with LOX IMVI melanoma.
The test system of experiment [9] is SK-MEL-28 melanoma.
Experiment [10] relates to SK-MEL-2 melanoma.
For experiment [11], the system named is EKVX NSCLC.
Experiment [12] has as its system SN12C renal.
Experiment [13] has as its system UO-31 renal.
Experiment [14] has as its system TK-10 renal.
Experiment [15] deals with ACHN renal.
Experiment [16] has as its system CAKI-1 renal.
Experiment [17] deals with A498 renal.
Experiment [18] concerns CCRF-CEM leukemia.
Experiment [19] has as its system MOLT-4 leukemia.
Experiment [20] deals with SNB-19 CNS.

Among the data in PubChem BioAssay (NCI) are growth values, retold here.

About 83,000 compounds went through this panel and 20% of them were active in at least one assay; those are over-represented in the sample as a whole.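 Negative percent growth values reflect cell death: -40 means 40% of the cells present at the start died, and -100 means all died.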 Unmarked numbers belong to inactive results. The source made the active and inactive calls. The calls were made as follows: active = growth percent below 10; inactive = the rest.

Regarding `Cc1ccc(S(=O)(=O)OC[C@]23CCC(C)(C)C[C@H]2C2=CC[C@@H]4[C@@]5(C)CCCNC(C)(C)[C@@H]5CC[C@@]4(C)[C@]2(C)CC3)cc1`, the growth is -50.9% (active) in experiment [1]; -59.3% (active) in experiment [2]; 86.4% in experiment [3]; -81.1% (active) in experiment [4]; 53.9% in [5]; 91.5% in experiment [6]. For the same molecule, the growth in experiment [7] was 89.7%; in experiment [8] it was -87.7% (active); in experiment [9] it was 99.8%; in experiment [10], 102%; in [11] it was 83%; in experiment [12], 46.4%. Also, the growth was 60.2% in experiment [13]; 73% in [14]; 48.6% in experiment [15]; 41.9% in experiment [16]; 95.4% in experiment [17]; 34.5% in [18]. In addition, the growth in experiment [19] was 12.9%.
`CNC(=O)c1cc(Oc2ccc3c(c2)sc2nc(-c4cc(C(F)(F)F)cc(C(F)(F)F)c4)cn23)ccn1`: the growth is 70.9% in experiment [1]; 38.7% in [2]; 23.3% in [3]; 38.6% in experiment [4]; 45.4% in experiment [5]; 33% in experiment [6]. The growth in experiment [7] is 53.3%; in [8], 50.1%; in [9], 79.3%; in experiment [10], 56.8%; in experiment [11], 45.1%; in experiment [12], 60.2%. In addition, the growth in experiment [13] was 61.7%; in experiment [14], 36%; in experiment [15], 50.3%; in [16] it was 51.1%; in experiment [17], 42.5%; in [18] it was 64.1%. The growth in [19] is 45.3%.
In the case of `O=C(c1ccc(Br)cc1)C(Br)C(c1ccc(Cl)cc1)C(c1ccccc1)[N+](=O)[O-]` (stereo unspecified), the growth in [1] is 84.8%; in experiment [2] it was 87.3%; in [3], 89.4%; in experiment [4], 96.9%; in [5] it was 76.5%; in [6], 86.6%. Moreover, the growth in [7] was 71.8%; in [8], 102%; in experiment [9] it was 97.7%; in [10] it was 110%; in [11], 79.9%; in [12], 101%. Besides, the growth was 79% in experiment [13]; 103% in experiment [14]; 102% in experiment [15]; 88.7% in [16]; 87.5% in experiment [17]; 90.3% in experiment [18]. For the same molecule, the growth in [19] was 89.7%.
For the molecule `O=c1cc(C(F)(F)F)c2cc(-c3cc4ccccc4c(=O)o3)c(O)cc2o1`, the growth in [1] is 90.3%; in [2] it was 106%; in experiment [3], 76.1%; in experiment [4] it was 65.7%; in [5], 68.5%; in experiment [6], 24.9%. Also, the growth is 21.9% in experiment [7]; 72.8% in experiment [8]; 69.6% in experiment [9]; 46.1% in experiment [10]; 89.5% in [11]; 64.4% in [12]. In addition, the growth in [13] is 58.5%; in experiment [14], 103%; in experiment [15], 74.1%; in experiment [16], 76.5%; in experiment [17], 72%; in experiment [18] it was 53.9%. In addition, the growth in [19] was 58.5%.
As to `COc1ccc2c(c1)c(-c1nc(-c3ccc4ccccc4c3)cs1)cn2C`, the growth was 73% in experiment [1]; 51.3% in experiment [2]; 109% in experiment [3]; 91% in [4]; 87.1% in [5]; 94.5% in [6]. For the same molecule, the growth in experiment [7] was 91.3%; in [8], 86%; in [9], 89.6%; in experiment [10] it was 108%; in [11] it was 85.8%; in experiment [12], 93.6%. The growth is 70.6% in experiment [13]; 102% in [14]; 87.4% in experiment [15]; 83.6% in experiment [16]; 86.8% in experiment [17]; 88.7% in [18]. Also, the growth in [19] was 84%.
For the molecule `COc1ccc(NC(=O)c2ccc(Nc3ncnc4c3cnn4-c3cccc(F)c3)cc2)cc1`, the growth in experiment [1] is 102%; in experiment [2], 104%; in experiment [3], 93.9%; in experiment [4], 103%; in experiment [5] it was 96.3%; in experiment [6] it was 98.4%. Besides, the growth is 94.8% in experiment [7]; 96% in experiment [8]; 113% in experiment [9]; 104% in [10]; 101% in experiment [11]; 95.7% in experiment [12]. The growth in experiment [13] was 88.6%; in experiment [14], 103%; in [15] it was 99.6%; in experiment [16] it was 90.8%; in [17] it was 57.3%; in [18], 97.2%. For the same molecule, in [19], the growth is 100%.
In the case of `C=C1C(=O)O[C@H]2[C@H]1CC/C(COC(=O)NCc1ccc(Cn3c(=O)sn(-c4ccccc4)c3=O)cc1)=C\CC[C@@]1(C)O[C@@H]21`, the growth in experiment [1] is 32.4%; in [2] it was 20.1%; in experiment [3], 9.33% (active); in [20] it was 92.4%; in experiment [4], 40.4%; in experiment [5] it was 64%. Besides, the growth was 95.1% in experiment [6]; 6.38% (active) in experiment [8]; 47% in experiment [9]; 49.6% in experiment [10]; 77.1% in experiment [11]; 66.6% in [13]. Further, the growth in experiment [14] was 4.49% (active); in [15], 29.6%; in experiment [16], 15.6%; in experiment [17], 127%; in [18] it was -9.16% (active); in experiment [19], -5.87% (active).
Take `CC1(/C=C/c2ccc(-c3ccccc3)cc2)CCn2cnc3ncnc(c32)N1O` (stereo unspecified): the growth was 21.5% in experiment [1]; 30% in [2]; 36.3% in [3]; 24.7% in [4]; 42.4% in [5]; -6.47% (active) in experiment [6]. The growth in experiment [7] is 0.915% (active); in experiment [8], 9.21% (active); in [9], 29.7%; in [10], 38.8%; in experiment [11] it was 17.6%; in experiment [12], 20.2%. Also, the growth in experiment [13] is -5.45% (active); in experiment [14] it was 34.1%; in [15] it was 6.19% (active); in experiment [16], 4.49% (active); in [17], 19%; in experiment [18] it was 11.8%. Moreover, the growth in [19] was 14.2%.
